Laboratory results as given in PubChem BioAssay (Tox21).
Where “and” joins values, the source holds several entries; their conditions need not be identical. Equal values may be shown once. Results filed as inconclusive are left out. Calls of active or inactive are those of the source. Unless noted, the call rests on the fitted dose curve; in most records, active means well fitted curve in the direction sought with a large enough effect in the repeat runs; inconclusive means weak or mixed curves; inactive means no such curve, though single readings can be large; an effect the other way counts as inactive or inconclusive.

Columns and labels:
[1] = qHTS assay to identify aromatase inhibitors - cell viability counter screen (AID 743084);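 further: cells stimulated with testosterone during compound exposure; nearly all actives have a fitted effect of over 55% in size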
[2] = biological target: Aryl hydrocarbon receptor (Homo sapiens) (UniProt P35869); assay: qHTS assay to identify small molecule that activate the aryl hydrocarbon receptor (AhR) signaling pathway (AID 743085); further: nearly all actives have a fitted effect of over 15% in size; further: potency means the concentration at half of the fitted maximal effect;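 on activation: HG2L7.5c1 human HepG2 liver cells with stably integrated DRE-driven firefly reporter; series mostly up to about 70 µM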
Summary of the method: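 HepG2 cells (HG2L7.5c1) stably carrying a firefly luciferase reporter driven by 20 dioxin responsive elements were exposed to compound for 24 h at 37C after a 5 h settling period; luminescence rise (ONE-Glo) indicated activation.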

[3] = qHTS assay to identify small molecule that activate the aryl hydrocarbon receptor (AhR) signaling pathway - cell viability counter screen (AID 743086);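 further: HepG2 liver cells carrying the AhR DRE luciferase reporter; series mostly up to about 70 µM; nearly all actives have a fitted effect of over 45% in size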
Summary of the method: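 Cytotoxicity counter screen: CellTiter-Fluor signal (30 min, 37 C) in 4000 HepG2 cells/well carrying the DRE-luciferase reporter, following 24 h compound exposure at 37 C.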

[4] = biological target: Peroxisome proliferator-activated receptor gamma (Homo sapiens) (UniProt P37231); assay: qHTS assay to identify small molecule agonists of the peroxisome proliferator-activated receptor gamma (PPARg) signaling pathway (AID 743094; active means well fitted activation curve with a large enough effect in the signal ratio in the repeat runs, not every such curve was filed as active; the % refers to the signal ratio)
Summary of the method: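 Cell-based bla reporter, HEK293H background, PPARg-driven UAS. Pre-incubation 5 h, 37C, 5% CO2. Compound 17 h, 37C. Substrate 1 h RT; fluorescence.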

[5] = biological target: Peroxisome proliferator-activated receptor gamma (Homo sapiens) (UniProt P37231); assay: qHTS assay to identify small molecule antagonists of the peroxisome proliferator-activated receptor gamma (PPARg) signaling pathway (AID 743191; calls by dose curve; further: series mostly up to about 63 µM; nearly all actives have a fitted effect of over 30% in size)
Summary of the method: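 Beta-lactamase reporter under UAS control in HEK293H PPARg-bla cells; compound treatment 17 h at 37C. Read-out: fluorescence intensity after 1 h room-temperature incubation with LiveBLAzer B/G FRET substrate.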

[6] = qHTS assay to identify small molecule antagonists of the peroxisome proliferator-activated receptor gamma (PPARg) signaling pathway - cell viability counter screen (AID 743194); further: nearly all actives have a fitted effect of over 55% in size
Summary of the method: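 Viability was measured as CellTiter-Glo luminescence in GeneBLAzer PPARg UAS-bla HEK293H cells. These cells had been exposed 17 h at 37 C to compounds together with rosiglitazone at 50 nM final, with the beta-lactamase readout taken in the same wells.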

[7] = qHTS assay for small molecule agonists of the antioxidant response element (ARE) signaling pathway (AID 743202; active means well fitted activation curve with a large enough effect in the signal ratio in the repeat runs, not every such curve was filed as active; the % refers to the signal ratio; further: potency means the concentration at half of the fitted maximal effect)
Summary of the method: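 After 16 hours of compound treatment at 37 C, HepG2 cells with a stably integrated ARE-driven beta-lactamase reporter were loaded 2 hours at room temperature with LiveBLAzer B/G FRET substrate and fluorescence intensity measured.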

[8] = qHTS assay for small molecule activators of the heat shock response signaling pathway - cell viability counter screen (AID 743209); further: nearly all actives have a fitted effect of over 50% in size
Summary of the method: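 Same-well multiplex: after 2.5 h room-temperature incubation with LiveBLAzer B/G substrate and fluorescence reading, CellTiter-Glo reagent was added to HSE-bla HeLa cells that had received compound for 5 h at 37 C; luminescence read after 30 min.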

[9] = qHTS assay for small molecule activators of the heat shock response signaling pathway (AID 743210; active means well fitted activation curve with a large enough effect in the signal ratio in the repeat runs, with a control signal flat, not every such curve was filed as active; the % refers to the signal ratio; further: series mostly up to about 63 µM)
Summary of the method: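 Compound exposure lasted 5 h at 37 C in HeLa cells carrying a heat-shock-element-driven beta-lactamase reporter. Read-out: fluorescence intensity after 2.5 h room-temperature loading with LiveBLAzer B/G FRET substrate.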

[10] = qHTS assay to identify small molecule agonists of the peroxisome proliferator-activated receptor delta (PPARd) signaling pathway - cell viability counter screen (AID 743211); further: nearly all actives have a fitted effect of over 55% in size
Summary of the method: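 PPARd-bla HEK293H cells (UAS-beta-lactamase reporter) were treated with compounds for 17 h at 37 C. Viability was then read in the same wells by CellTiter-Glo luminescence after 30 min at room temperature.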

[11] = biological target: Peroxisome proliferator-activated receptor delta (Homo sapiens) (UniProt Q03181); assay: qHTS assay to identify small molecule agonists of the peroxisome proliferator-activated receptor delta (PPARd) signaling pathway (AID 743212; calls by dose curve)
Summary of the method: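 Beta-lactamase reporter readout: a ratiometric FRET signal from the LiveBLAzer substrate after 2 h at room temperature. Compound exposure at 37 °C in PPARδ-bla HEK293H cells driven by an upstream activator sequence.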

[12] = qHTS assay to identify small molecule antagonists of the peroxisome proliferator-activated receptor delta (PPARd) signaling pathway - cell viability counter screen (AID 743213); further: nearly all actives have a fitted effect of over 50% in size; further: potency means the concentration at half of the fitted maximal effect
Summary of the method: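 Agonist-stimulated (L165041, 300 nM final) HEK293H PPARd UAS-bla cells are exposed to compounds for 17 h at 37 C, and ATP-based luminescence (CellTiter-Glo) from the same wells reports cytotoxicity.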

[13] = qHTS assay to identify small molecule agonists of the farnesoid-X-receptor (FXR) signaling pathway - cell viability counter screen (AID 743218); further: nearly all actives have a fitted effect of over 45% in size
Summary of the method: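 Readout: CellTiter-Glo luminescence, 30 min RT, multiplexed after the FXR-bla FRET reading. HEK 293T FXR-UAS-bla cells received compound 5 h post-plating and were incubated 16 h at 37 C.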

[14] = biological target: Vitamin D3 receptor (Homo sapiens) (UniProt P11473); assay: qHTS assay to identify small molecule agonists of the vitamin D receptor (VDR) signaling pathway (AID 743222; calls by dose curve)
Summary of the method: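 Following 4 h attachment at 37C, VDR-bla cells (2,000 per well) received DMSO-dissolved compounds or controls. After 16 h incubation, LiveBLAzer B/G FRET substrate was added and fluorescence read 2 h later at room temperature.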

[15] = biological target: Vitamin D3 receptor (Homo sapiens) (UniProt P11473); assay: qHTS assay to identify small molecule antagonists of the vitamin D receptor (VDR) signaling pathway (AID 743223; active means well fitted inhibition curve with a large enough effect in the signal ratio in the repeat runs, not every such curve was filed as active; the % refers to the signal ratio)
Summary of the method: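 VDR-bla cells were plated, incubated 4 h at 37C, then given compound and 1alpha,25-dihydroxyvitamin D3 (3 nM final). After 16 h at 37C, LiveBLAzer B/G FRET substrate was added for 2 h at room temperature and fluorescence read.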

[16] = biological target: Peroxisome proliferator-activated receptor delta (Homo sapiens) (UniProt Q03181); assay: qHTS assay to identify small molecule antagonists of the peroxisome proliferator-activated receptor delta (PPARd) signaling pathway (AID 743215; active means well fitted inhibition curve with a large enough effect in the signal ratio in the repeat runs, not every such curve was filed as active; the % refers to the signal ratio; further: series mostly up to about 62 µM)
Summary of the method: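 Fluorescence from cleaved LiveBLAzer B/G FRET substrate (2 h, room temperature) reports PPARd-driven beta-lactamase in HEK293H UAS-bla cells. Cells had been treated 17 h at 37 C with compound plus 300 nM final L165041.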

[17] = qHTS assay to identify small molecule antagonists of the farnesoid-X-receptor (FXR) signaling pathway - cell viability counter screen (AID 743221; active means well fitted cell-killing curve with a large enough effect in the repeat runs, not every such curve was filed as active; further: nearly all actives have a fitted effect of over 50% in size)
Summary of the method: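 FXR-UAS-bla HEK 293T cells were treated with test compounds plus chenodeoxycholic acid (50 uM final) for 16 h at 37 C. Cell viability in the same wells was then read as CellTiter-Glo luminescence after 30 min at room temperature.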

[18] = qHTS assay for small molecule agonists of the antioxidant response element (ARE) signaling pathway - cell viability counter screen (AID 743203; calls by dose curve; further: nearly all actives have a fitted effect of over 55% in size)
Summary of the method: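 Measured in the same wells as the beta-lactamase ARE reporter, this read-out is CellTiter-Glo luminescence from HepG2 ARE-bla cells given compounds for 16 hrs.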

[19] = biological target: Bile acid receptor (Homo sapiens) (UniProt Q96RI1); assay: qHTS assay to identify small molecule agonists of the farnesoid-X-receptor (FXR) signaling pathway (AID 743220; active means well fitted activation curve with a large enough effect in the signal ratio in the repeat runs, not every such curve was filed as active; the % refers to the signal ratio)
Summary of the method: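 FXR-UAS-bla HEK 293T cells carrying a UAS-driven beta-lactamase reporter were plated for 5 h at 37C/5% CO2, then exposed to DMSO-dissolved Tox21 10K compounds for 16 h at 37C. A LiveBLAzer B/G FRET substrate was loaded for 2 h at room temperature before fluorescence reading.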

[20] = biological target: Bile acid receptor (Homo sapiens) (UniProt Q96RI1); assay: qHTS assay to identify small molecule antagonists of the farnesoid-X-receptor (FXR) signaling pathway (AID 743217; active means well fitted inhibition curve with a large enough effect in the signal ratio in the repeat runs, not every such curve was filed as active; the % refers to the signal ratio)
Summary of the method: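 FRET fluorescence after 2 h room-temperature LiveBLAzer loading gives the readout. Prior step: FXR-bla HEK 293T cells, seeded and incubated 5 h, received test compounds plus 50 uM final CDCA for 16 h at 37 °C.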

Measured: Potency

Sequence of Vitamin D3 receptor (Homo sapiens) (P11473 whole entry, looked up): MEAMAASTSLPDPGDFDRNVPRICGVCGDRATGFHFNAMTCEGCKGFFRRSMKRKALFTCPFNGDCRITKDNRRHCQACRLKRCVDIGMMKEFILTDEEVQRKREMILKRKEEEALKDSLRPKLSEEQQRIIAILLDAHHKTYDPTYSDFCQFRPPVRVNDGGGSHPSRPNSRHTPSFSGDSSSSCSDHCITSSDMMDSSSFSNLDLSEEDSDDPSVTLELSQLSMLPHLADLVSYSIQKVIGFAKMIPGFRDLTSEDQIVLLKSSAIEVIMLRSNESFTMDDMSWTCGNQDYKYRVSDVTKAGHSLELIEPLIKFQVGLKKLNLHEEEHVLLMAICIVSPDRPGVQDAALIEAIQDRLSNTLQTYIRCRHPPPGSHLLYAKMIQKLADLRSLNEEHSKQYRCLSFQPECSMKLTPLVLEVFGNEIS
Sequence of Bile acid receptor (Homo sapiens) (Q96RI1 whole entry, looked up): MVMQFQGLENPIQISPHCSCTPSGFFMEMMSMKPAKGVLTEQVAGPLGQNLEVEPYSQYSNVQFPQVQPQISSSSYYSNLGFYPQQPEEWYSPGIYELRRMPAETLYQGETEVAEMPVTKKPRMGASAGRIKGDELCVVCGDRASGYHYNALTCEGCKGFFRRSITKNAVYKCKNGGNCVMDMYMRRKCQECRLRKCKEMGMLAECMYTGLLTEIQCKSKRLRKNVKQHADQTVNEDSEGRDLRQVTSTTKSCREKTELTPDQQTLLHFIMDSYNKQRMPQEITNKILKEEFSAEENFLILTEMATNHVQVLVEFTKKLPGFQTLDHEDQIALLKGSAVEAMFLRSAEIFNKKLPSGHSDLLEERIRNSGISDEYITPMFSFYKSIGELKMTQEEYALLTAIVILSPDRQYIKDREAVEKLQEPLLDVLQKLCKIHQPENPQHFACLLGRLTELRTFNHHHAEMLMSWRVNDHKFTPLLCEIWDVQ
Sequence of Peroxisome proliferator-activated receptor delta (Homo sapiens) (Q03181 whole entry, looked up): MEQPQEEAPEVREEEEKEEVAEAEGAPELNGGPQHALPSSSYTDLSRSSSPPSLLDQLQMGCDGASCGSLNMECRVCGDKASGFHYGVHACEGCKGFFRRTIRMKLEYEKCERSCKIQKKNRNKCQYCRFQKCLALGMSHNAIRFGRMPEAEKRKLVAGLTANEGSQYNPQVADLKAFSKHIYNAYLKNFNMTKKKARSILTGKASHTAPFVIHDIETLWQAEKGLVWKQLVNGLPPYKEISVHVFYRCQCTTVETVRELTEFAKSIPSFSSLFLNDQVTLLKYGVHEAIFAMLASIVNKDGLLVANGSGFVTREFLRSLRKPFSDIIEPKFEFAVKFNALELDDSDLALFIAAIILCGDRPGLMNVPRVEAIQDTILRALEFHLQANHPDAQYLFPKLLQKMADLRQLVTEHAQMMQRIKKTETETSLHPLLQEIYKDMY
Sequence of Peroxisome proliferator-activated receptor gamma (Homo sapiens) (P37231 whole entry, looked up): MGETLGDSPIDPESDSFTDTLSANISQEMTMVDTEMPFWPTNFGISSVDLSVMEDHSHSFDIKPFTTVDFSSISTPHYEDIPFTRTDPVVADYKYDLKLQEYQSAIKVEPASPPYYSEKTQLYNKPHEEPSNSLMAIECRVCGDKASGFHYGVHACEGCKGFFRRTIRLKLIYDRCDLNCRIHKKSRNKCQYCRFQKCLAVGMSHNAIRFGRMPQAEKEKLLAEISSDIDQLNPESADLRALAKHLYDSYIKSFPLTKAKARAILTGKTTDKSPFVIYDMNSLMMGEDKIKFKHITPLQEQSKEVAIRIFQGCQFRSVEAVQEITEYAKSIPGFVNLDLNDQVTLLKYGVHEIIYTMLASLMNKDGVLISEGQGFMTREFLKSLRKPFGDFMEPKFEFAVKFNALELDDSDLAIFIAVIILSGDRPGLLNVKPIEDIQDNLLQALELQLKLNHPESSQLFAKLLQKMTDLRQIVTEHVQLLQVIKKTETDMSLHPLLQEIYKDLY
Sequence of Aryl hydrocarbon receptor (Homo sapiens) (P35869 whole entry, looked up): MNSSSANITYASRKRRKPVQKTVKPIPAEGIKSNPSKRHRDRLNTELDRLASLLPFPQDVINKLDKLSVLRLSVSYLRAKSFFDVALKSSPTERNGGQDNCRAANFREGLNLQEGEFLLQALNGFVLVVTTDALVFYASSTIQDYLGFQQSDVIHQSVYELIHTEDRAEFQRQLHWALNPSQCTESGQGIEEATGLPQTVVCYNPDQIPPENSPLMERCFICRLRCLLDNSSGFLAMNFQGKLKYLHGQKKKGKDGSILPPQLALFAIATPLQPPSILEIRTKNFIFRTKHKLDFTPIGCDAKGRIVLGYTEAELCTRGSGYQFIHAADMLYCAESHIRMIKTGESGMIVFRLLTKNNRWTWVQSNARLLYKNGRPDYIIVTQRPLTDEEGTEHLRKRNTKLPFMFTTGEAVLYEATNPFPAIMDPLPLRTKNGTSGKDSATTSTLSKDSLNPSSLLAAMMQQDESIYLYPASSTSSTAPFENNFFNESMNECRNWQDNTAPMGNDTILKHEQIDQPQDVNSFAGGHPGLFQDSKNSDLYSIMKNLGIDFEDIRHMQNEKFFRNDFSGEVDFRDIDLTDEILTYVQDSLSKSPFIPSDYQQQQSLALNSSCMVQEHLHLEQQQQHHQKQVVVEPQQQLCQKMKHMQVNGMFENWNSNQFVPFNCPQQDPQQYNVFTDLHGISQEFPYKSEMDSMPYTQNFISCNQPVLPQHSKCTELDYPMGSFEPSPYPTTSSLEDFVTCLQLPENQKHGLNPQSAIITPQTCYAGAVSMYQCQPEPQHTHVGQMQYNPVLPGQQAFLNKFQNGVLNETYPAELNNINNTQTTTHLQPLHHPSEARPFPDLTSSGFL

Cc1ccnc2ccccc12
not listed: [16] | [17] | [18] | [19] | [20]
inactive: all other assays above

CCCCCCCC/C=C\CCCCCCCC(=O)OC
not listed: [7] | [10] | [13] | [18] | [19] | [20]
inactive: all other assays above

c1ccc(COCc2ccccc2)cc1
not listed: [8] | [20]
inactive: all other assays above

CC1(C)C2=CCCC(C)(C)[C@]23CC[C@H]1C3
not listed: [7] | [10] | [13] | [17]
inactive: all other assays above

CCn1cc(C(=O)O)c(=O)c2cc(F)c(N3CCNCC3)nc21
not listed: [19] | [20]
inactive: all other assays above

CC(C)CCCCCOC(=O)CCCCC(=O)OCCCCCC(C)C
not listed: [7] | [10] | [14] | [17] | [19] | [20]
inactive: all other assays above

CO[C@H]1O[C@H](CO)[C@@H](O)[C@H](O)[C@H]1O
not listed: [7] | [8]
inactive: all other assays above

CCOC(=N)CC(=O)OCC
not listed: [10] | [14] | [15] | [19] | [20]
inactive: all other assays above

CCCCCCCCSCCO
not listed: [10] | [14] | [15] | [20]
inactive: all other assays above

CCCCCCCCCCCCCCC[C@H](O)[C@@H](N)CO
not listed: [7] | [12] | [13] | [14] | [15] | [19] | [20]
inactive: all other assays above

C[Si]1(C)O[Si](C)(C)O[Si](C)(C)O1
not listed: [7] | [10] | [13] | [16] | [17] | [19] | [20]
inactive: all other assays above

CN1CCCN=C1/C=C/c1cccs1
not listed: [7] | [13] | [14] | [16] | [19] | [20]
inactive: all other assays above

C[Si](NC1CCCCC1)(NC1CCCCC1)NC1CCCCC1
not listed: [7] | [10] | [17] | [18]
inactive: all other assays above

Cc1oncc1C(=O)Nc1ccc(C(F)(F)F)cc1
active: [2] 1.14 µM and 21.7 µM | [7] 30.6 µM | [12] 49 µM
not listed: [10] | [14] | [15] | [16] | [20]
inactive: all other assays above

Cc1occc1C(=O)Nc1ccc(C(=O)N2CCC(F)(F)/C(=C\C(=O)N3CCC(N4CCCCC4)CC3)c3ccccc32)cc1
not listed: [7] | [9] | [11] | [12] | [13] | [16]
inactive: all other assays above

C=CC(=O)NCOCC(C)C
not listed: [7] | [11] | [14] | [15] | [16] | [17]
inactive: all other assays above
